# Experimental data from the supplement of paper PMC6555819.
# Assays:
# Assay in all cases: PBM binding z-score (relative to random genomic background probes); higher = stronger binding; sequences stand for … in GC…GCGATTGACAGCGTAGAATGAAGG
# [1] = test system: FXR:RXRa (NR concentration 270 nM, RXRa partner concentration 90 nM)
# Summary of the method: (§1)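 Random background probes are the reference for binding z-scores. These scores derive from regression-normalized fluorescence on custom Agilent 4×180K protein-binding microarrays incubated 1 h with ligand-free nuclear receptor dimers. Binding was detected with antibodies against each partner (one per run).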
# [2] = test system: LXRa:RXRa (NR concentration 270 nM, RXRa partner concentration 90 nM)
# Summary of the method: as §1
# [3] = test system: LXRa homodimer (NR concentration 270 nM)
# Summary of the method: as §1
# [4] = test system: LXRb:RXRa (NR concentration 270 nM, RXRa partner concentration 90 nM)
# Summary of the method: as §1
# [5] = test system: LXRb homodimer (NR concentration 270 nM)
# Summary of the method: as §1
# [6] = test system: PPARa:RXRa (NR concentration 270 nM, RXRa partner concentration 90 nM)
# Summary of the method: as §1
# [7] = test system: PPARg:RXRa (NR concentration 180 nM, RXRa partner concentration 90 nM)
# Summary of the method: as §1
# [8] = test system: PPARg:RXRa 270nM:90nM, anti-RXR (NR concentration 270 nM, RXRa partner concentration 90 nM)
# Summary of the method: as §1
# [9] = test system: PPARg:RXRa 30nM:10nM, anti-RXR (NR concentration 30 nM, RXRa partner concentration 10 nM)
# Summary of the method: as §1
# [10] = test system: PPARg:RXRa 90nM:30nM, anti-RXR (NR concentration 90 nM, RXRa partner concentration 30 nM)
# Summary of the method: as §1
Sequence,PBM binding z-score [1],PBM binding z-score [2],PBM binding z-score [3],PBM binding z-score [4],PBM binding z-score [5],PBM binding z-score [6],PBM binding z-score [7],PBM binding z-score [8],PBM binding z-score [9],PBM binding z-score [10]
TCATATAGGTAAACCGGTGAAAGTCCGTAAGTTA,0.407,0.533,0.147,0.517,-0.352,1.68,1.17,2.72,3.49,2.97
TCGTATAGGTAATACAGGTGAAAGTCGGCATCTA,0.718,1.21,0.63,0.967,-0.231,1.75,0.665,1.96,2.76,2.39
AATACAGGGTCATCGTAGGCCAGAGTGCGCACAG,7.13,6.46,2.47,4.75,1.07,5.99,6.7,6.16,2.72,4.73
CCGACTGGGGCAGAAAGGGTACCATACCATCCGG,-0.642,-0.505,-0.574,-0.581,-1.48,0.209,0.831,0.193,-0.692,0.0495
CCTGCTAGATCATGGTCAGCTAATCTACAGTATG,-0.747,-0.678,-0.68,-0.476,-0.922,-0.672,0.0409,-0.513,-0.306,-0.269
GCGACTGCGGCATCAGCAGGTTACCATAACTTAA,-0.558,-0.742,0.0285,-0.388,-1.12,-0.34,-0.014,-0.695,-0.628,-0.649
GCGACTGGGGAATCAGCAGGTTACCATAACTTAA,-0.766,-0.57,-0.287,0.0771,-1.25,0.0843,0.0906,-0.19,-0.448,-0.292
TCTAGTTGGTCACGGAGGTCACACAGGACGGGTA,3.66,3.54,2.46,3.05,0.75,3.83,3.74,3.76,3.51,3.91
AGTCAAAGTTTAGGACGAGGTAACGTAAAGCACG,0.493,-0.103,-0.205,-0.158,-0.175,0.331,0.904,0.793,0.252,0.625
TCTATTAGTTGAAGGGCAGCCGACGAGTCCGTTT,0.906,0.864,0.0935,0.623,0.323,0.856,-0.213,1.78,3.64,2.81
CCGACTGGGGCAGAAAGGTTACCAGACCATCCGG,0.0987,0.481,-0.312,0.525,-1.23,2.1,1.47,2.61,0.619,2.04
ATACTAAGGTGATCGTGAGGTCGTTGATACTAAC,2.4,2,0.85,1.55,0.314,2.07,0.615,0.774,0.762,0.566
GCGACTGGGGCATCAGCAGGTGACCATAACTTAA,-0.501,-0.679,-0.385,0.223,-1.22,0.831,0.922,0.832,-0.507,-0.0151
TAGTCTAGGTCAGATCGGGCCAGTATACGCTATA,1.81,1.91,0.186,1.13,1.4,2.38,2.36,2.4,0.965,1.92
TCTTGTAGATCAAAGGTTGAGAAAGCCGAAGCCT,0.89,0.864,-0.12,0.541,-0.308,3.14,5.99,6.2,5.78,6.91
GCTGCTAGGTCAACTGATGGTCAGCCAAAGCTCG,3.81,3.1,0.159,2.08,0.187,3.65,2.88,2.91,0.226,1.68
TCTAGCATGCCAGAGGGTCACTCAAGAGGTACGG,0.892,0.929,-0.463,1.43,-1.1,2.5,1.02,1.69,1.89,1.76
CGAACTAGGTAATTGACAGGACAGTGAATAGTAA,-0.398,-0.336,0.0257,-0.434,-0.603,0.979,1.09,0.555,0.0511,0.213
CCAGACAGGTGAAAGGTGACTCAGTCTGGTACGC,1.34,1.27,-0.086,1.33,-0.308,4.15,6.88,6.76,5.26,7.19
CCAACTGGGGCATAAGGTTACCATAAGCCAGCCC,0.142,1.69,-0.161,0.858,-1.05,2.56,3.63,3.93,1.9,3.24
TCTAGCAGGCCAGCGGGTCACTCAAGAGGTACGG,0.662,0.558,-0.567,0.777,-0.97,1.92,0.601,1.74,1.72,1.65
ACTCAAAGTTCACTAGGTAACGTAAGATTCAGCT,5.32,5.16,3.54,3.55,1.83,4.73,5.15,5.21,2.16,4.22
CGTCAAAGTTCAACTATGGTAACGTAAAGCACGC,6.59,6.03,3.91,4.34,2.3,4.97,4.9,5.62,2.24,4.52
TCTAGCAGGCCAGAAGGTCACTCAAGAGGTACGG,1.61,2.17,0.0558,1.8,-0.711,3.04,1.46,2.86,2.27,2.71
CGTCCAAGGTCATCGGAGGTCAGTGAAGACAGAT,8.01,7.87,5.77,6.23,1.29,5.95,5.99,5.91,2.4,4.7

Sequence,PBM binding z-score [1],PBM binding z-score [2],PBM binding z-score [3],PBM binding z-score [4],PBM binding z-score [5],PBM binding z-score [6],PBM binding z-score [7],PBM binding z-score [8],PBM binding z-score [9],PBM binding z-score [10]
GGAACGAGGGCAATGTTGATAGCATCTGTCGACG,0.66,0.337,-0.33,0.395,-0.557,1.66,1.4,1.49,0.128,0.931
CCTTACGGGTCACTCCAGGTTATAGCGTCGGAGT,5.26,7.75,1.89,5.52,0.0674,4.65,3.13,3.94,1.17,2.7
AGAACGAGGGCAAGGAGTTGATAGCACGGGTGGC,0.193,0.0802,-0.479,-0.441,-0.879,1.2,1.25,1.06,-0.111,0.543
TAGCCTAGGTCATTGGTCCAGTATAGTACGCATC,3.97,3.31,1.33,2.7,0.535,3.56,2.48,2.55,0.941,2.27
GCTGCTAGGTGAACTGATGGTCAGCTAAAGCTCG,-0.0942,-0.291,-0.843,-0.328,-1.56,1.27,0.329,0.967,-0.226,0.635
CGTCCAAGGTCAGAGAGGTAAGTGAATGCCGAGT,4.98,3.18,0.174,2.39,-0.0952,3.93,2.19,2.66,0.414,1.42
GATACCGGGTCAGCTAGAGGCCAGAGTATGGAAA,2.65,1.51,-0.9,1.21,-1.03,3.5,2.92,2.42,0.487,1.18
GCTAGCAGGCCTTTTGGGTCACTCAATGACGGGC,0.126,-0.171,-0.408,0.187,-1.11,0.992,0.209,0.00506,-0.68,-0.138
ATCTCTAGGGAACCAAGTTCAGTGAATGCCGAAC,-0.221,0.011,0.471,0.284,0.239,0.00792,-0.0553,0.046,0.00419,0.0789
CAAACTAGGTCAAAGGTCAAAGTGGAGCCAACCA,7.94,7.01,5.57,6.96,3.14,7.45,13.9,11.2,12.3,13.7
GCGACTGGGGCAAAGCAGGTTACCATGAGGTTGG,0.529,0.0146,-0.506,0.0618,-0.859,1.1,1.18,1.05,-0.313,0.335
TAACCTAGGTCATTGGGCCAGTATAGTACGCATC,5.13,4.92,2.81,3.43,0.934,4.54,4.87,4.88,1.89,3.88
GCTAGAAGGCCATTTGGGTCACTCAATGACGGGC,0.421,0.146,-0.572,0.474,-0.706,1.49,0.807,0.44,-0.268,-0.245
CGTACAAGGTCATAGGAGGTCAGTGAAGACAGAT,7.48,7.5,5.3,6.46,1.33,6.18,6.47,6.66,3.17,5.29
CCTACTGGGCCACGAAAGGTCATCGATTCAGTGA,3.74,5.24,4.54,4.28,0.188,5.09,5.36,5.2,2.42,4.73
CGAACTAGGTCAGAACCGGACAGTGAAGGATGAT,0.841,0.508,-0.0192,0.198,-0.379,2.72,4.56,4.31,1.5,3.4
CCTATTAGTTGACCATAAGGGCAACGGAAGCTCG,0.826,0.337,0.454,0.234,0.609,0.552,0.455,0.511,0.321,0.476
ATACCAAGGTGATCGTGAGGTGGTTGATACTAAC,0.375,0.57,0.0365,-0.0432,0.00305,0.168,0.411,0.0619,0.226,0.142
GCAGACAGGCGAAACGCAGGTAACTCAGGGTGGC,-0.64,-0.615,-0.761,-1,-1.38,-0.682,0.297,-0.871,-0.326,-0.791
TAGGCTAGGTCATTCAGGGGCCAGTATAGAAAGC,5.03,3.64,0.726,2.79,1.32,3.63,2.37,2.47,0.608,1.64
TCATGTAGATCAACAGGAGGTTAAGAAAGATCGA,0.191,1.12,0.0437,0.814,-0.691,1.38,0.396,1.35,2.65,1.97
CCAGACACGTGAGAAGGTAACTCAGCCTCGATTA,-0.22,-0.083,-0.348,-0.3,-0.11,-0.534,0.37,-0.804,-0.82,-0.704
TCGAGTAGGTTACAAATGGGGCATTCAGCTTTCT,0.181,1.08,-0.216,1.01,-0.699,1.25,0.565,1.21,1.43,1.04
TTACCAAGGTGAGCTGAGGCCGTTGATCCAACTC,0.053,-0.536,-0.916,-0.569,-1.39,0.236,-0.296,-0.253,-0.438,-0.329
